Reference: publication PMC4336329 (PLoS ONE, 2015)
The campaign covered roughly 310,000 compounds. About 14,000 (4.5%) showed an effect of 50% or more. The effect is printed as a negative number. The entries come from a sample that favours strong results as a whole.

molecular target: human ether-à-go-go-related gene (hERG) potassium channel (human, UniProt Q12809); test: primary screen, population patch clamp on CHO cells stably expressing hERG; higher = less effect of the substance
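Further: peak tail current of the secondary pulse compared with the same well before compound.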

human ether-à-go-go-related gene (hERG) potassium channel, sequence (Q12809 whole entry, looked up): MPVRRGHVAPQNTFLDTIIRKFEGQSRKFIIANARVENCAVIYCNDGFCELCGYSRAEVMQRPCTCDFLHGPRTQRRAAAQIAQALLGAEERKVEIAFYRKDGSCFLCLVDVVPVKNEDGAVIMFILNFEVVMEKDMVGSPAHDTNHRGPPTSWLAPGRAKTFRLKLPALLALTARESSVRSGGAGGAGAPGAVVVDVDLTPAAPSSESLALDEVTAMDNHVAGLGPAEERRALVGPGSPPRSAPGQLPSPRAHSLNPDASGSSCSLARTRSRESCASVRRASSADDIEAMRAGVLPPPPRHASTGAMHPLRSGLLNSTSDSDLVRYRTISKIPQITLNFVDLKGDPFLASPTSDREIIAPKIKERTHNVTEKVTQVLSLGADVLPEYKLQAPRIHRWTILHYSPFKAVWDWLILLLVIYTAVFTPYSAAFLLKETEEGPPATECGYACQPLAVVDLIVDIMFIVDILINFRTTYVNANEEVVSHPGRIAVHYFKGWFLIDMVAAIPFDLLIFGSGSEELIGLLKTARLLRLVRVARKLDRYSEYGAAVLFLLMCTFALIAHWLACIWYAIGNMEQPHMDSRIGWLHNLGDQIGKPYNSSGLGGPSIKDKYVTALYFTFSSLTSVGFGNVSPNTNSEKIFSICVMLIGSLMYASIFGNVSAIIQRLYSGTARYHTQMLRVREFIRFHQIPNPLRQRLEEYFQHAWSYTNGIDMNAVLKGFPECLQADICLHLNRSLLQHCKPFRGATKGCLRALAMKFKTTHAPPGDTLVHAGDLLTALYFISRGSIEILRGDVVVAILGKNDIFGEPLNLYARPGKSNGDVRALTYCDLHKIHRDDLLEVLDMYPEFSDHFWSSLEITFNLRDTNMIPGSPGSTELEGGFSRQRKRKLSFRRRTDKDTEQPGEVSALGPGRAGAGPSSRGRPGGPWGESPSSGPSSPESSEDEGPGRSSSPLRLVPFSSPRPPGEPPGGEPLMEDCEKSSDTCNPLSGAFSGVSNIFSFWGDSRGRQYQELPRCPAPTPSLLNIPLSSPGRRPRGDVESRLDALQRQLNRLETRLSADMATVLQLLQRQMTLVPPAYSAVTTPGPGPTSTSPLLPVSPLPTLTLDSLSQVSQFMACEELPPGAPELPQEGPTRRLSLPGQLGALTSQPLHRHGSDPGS

Structure (SMILES)	hERG current change (%, negative = inhibition) at 10uM [%]
C=CCSc1nnc(NC(=O)CSc2nc3ccccc3[nH]2)s1	9.74
CC(=O)O.Cc1nc2nc(CSc3nnc(C)s3)cc(=O)n2[nH]1	13.9
Nc1nc(Cl)cc(Sc2ccc3ccccc3c2)n1	14.1
CC(C)(C)CN1CCNC(=O)C1CC(=O)NC1Cc2ccccc2C1 (stereo not drawn)	4.08
CCCCc1noc2c1/C(=N\O)CC(c1ccccc1)C2 (stereo not drawn)	7.26
O=C(N/C(=C\c1ccc(Br)cc1)C(=O)N1CCOCC1)c1ccco1	-41
Cc1ccc(-n2ncc3c2CC(C)(C)CC3NC(=O)c2ccncc2)cc1 (stereo not drawn)	-72.2
COc1ccc(S(=O)(=O)N2CCN(Cc3cc(OC)c(O)c(OC)c3)CC2)cc1.O=C(O)C(=O)O	4.57
COc1ccc(OC)c(C2=Nn3c(nnc3-c3ccncc3)SC2)c1	-24.3
COCC(=O)Nc1ccc(C)c(Cl)c1	14.4
Cc1ccc(C(=O)N/C(=C\c2cccs2)C(=O)N2CCOCC2)cc1C	-19
N#Cc1nc(-c2ccccc2)oc1N1CCC(C(N)=O)CC1	9.26
Cc1cc(C)nc(OC(C(=O)O)C(OCc2ccccc2)(c2ccccc2)c2ccccc2)n1 (stereo not drawn)	21.7
Cn1cnc2c1c(=O)n(CC(O)CO)c(=O)n2C (stereo not drawn)	23
O=C(c1ccco1)N1CCN(c2nc3ccsc3c(=O)s2)CC1	-79
COc1ccc(-c2nc(CN3CCN(c4ncccn4)CC3)c(C)o2)cc1C	-21.1
Cc1cc(NC(=O)C2CCCN2C(=O)Nc2c(C)cccc2C)ccc1-n1cnnn1 (stereo not drawn)	-10.9
CCOc1ccc(-c2cc(C(=O)NCCCn3ccnc3)c3ccccc3n2)cc1	-16
Cc1cc(NC(=O)CSc2nc3c(sc4ccccc43)c(=O)n2CCCN2CCOCC2)n[nH]1	2
O=C(Nc1ncc2c(n1)CC(c1ccc(Cl)cc1)CC2=O)c1ccco1 (stereo not drawn)	-71.6
Cc1ccc(S(C)(=O)=NS(=O)(=O)c2cccc3nsnc23)cc1 (stereo not drawn)	7.47
CCOCCCn1c(SCC(=O)NCc2ccc3c(c2)OCO3)nc2ccccc2c1=O	-59
O=C(CSc1ncnc2c1cnn2-c1ccc(Cl)cc1)NCc1ccc2c(c1)OCO2	13.7

Structure (SMILES)	hERG current change (%, negative = inhibition) at 10uM [%]
CCOP(=O)(OCC)C(NC(=O)c1ccc(OC)c(OC)c1)c1ccccc1 (stereo not drawn)	9.71
COc1ccc(OC)c(S(=O)(=O)N2CCCC(C(=O)N3CCOCC3)C2)c1 (stereo not drawn)	20.5
Brc1cccc(CNc2nc3ccccc3n2CCN2CCOCC2)c1	-76.3
CCOCCCNc1nc2nc3ccc(C)cn3c(=O)c2cc1C(=O)NCC1CCCO1 (stereo not drawn)	-77.7
Cc1ccc(-c2cc(-c3cccs3)[nH]n2)c(O)c1	1.75
COc1ccc(S(=O)(=O)N2CCN(c3ccccn3)CC2)cc1OC	-12
Cc1ccc(Cl)cc1NC(=S)N(CCCN1CCN(C)CC1)Cc1cccs1	-61.7
COc1ccc(C2c3ccc(O)cc3Oc3ncn(Cc4ccco4)c(=N)c32)cc1OC (stereo not drawn)	-74.4
COc1cccc(CNC(=O)CCC2CCCN(C(=O)c3ccccc3N(C)C)C2)c1 (stereo not drawn)	0.174
O=C(CCS(=O)(=O)c1ccc(F)cc1)Nc1nc(-c2ccccn2)cs1	-12.6
CC(C)CCCN1C(Nc2ccccc2)=NC[C@@H]1Cc1ccccc1	-62.3
COCCCNC(=S)N1CCN(c2ccccc2)CC1	12.9
Cc1ccc(C(C)C)c(OCC(O)CN2CCc3ccccc3C2)c1.Cl (stereo not drawn)	-65
O=C(NCc1cccs1)c1cc(-c2ccccc2)nn1CC1CC(c2cccc([N+](=O)[O-])c2)=NO1 (stereo not drawn)	-66.9
CC1(C)Cc2c(c(N3CCOCC3)nc3sc(C(N)=O)c(N)c23)CO1	-5.66
O=C(c1cc(-c2ccccc2Cl)on1)N1CCN(C(=O)c2ccco2)CC1	-44.2
CCCN1CCC(NC(=S)Nc2ccc(S(N)(=O)=O)cc2)CC1	10.7
c1ccc(C[C@H]2CNCCN2CCc2cccc3ccccc23)cc1	-35.6
Cc1ccc2c(c1)C1CN(C)CCC1N2C(=S)Nc1cccnc1 (stereo not drawn)	-14
O=C(O)c1ccc(N(c2ccccc2)c2ccccc2)cc1	2.69
COc1ccc(OC)c(NC(=O)c2c3c(nc4ccccc24)CCC3)c1	-21.8
Cc1ccc(OCC(=O)N2CCN(Cc3ccc4c(c3)OCO4)CC2)cc1C	-24.6
